From PubChem BioAssay AID651730 (NMMLSC, 2012)
Values without a mark were called inactive. The rule behind the calls is not given here.

Assay: V-ATPase regulators in yeast, S. cerevisiae, pHLuorin, powder sets 2-3, dose response (AID 651730)
Details: S. cerevisiae vacuolar pH, pHluorin fluorescence; series mostly up to 100 µM; response, percent: at the top concentration
For `N#Cc1cccc(C(=O)Nc2ccccc2N2CCOCC2)c1`, the “response, percent” value was 0.04%.
For `Nc1ncc(C(=O)Nc2ccccc2N2CCOCC2)o1`, the “response, percent” value was -2.29%.
In the case of `NC(=O)c1cccc(C(=O)Nc2ccccc2N2CCOCC2)c1`, the “response, percent” value is reported as 1.11%.
With `N#Cc1ccnc(C(=O)N2CCN(c3nc4ccc(F)cc4s3)CC2)c1` the “response, percent” value was 0.08%.
For `O=C(Nc1ccccc1N1CCOCC1)c1cc(C(F)(F)F)ccn1`, the “response, percent” value was -0.77%.
For `O=C(c1cccc(C(F)(F)F)n1)N1CCN(c2nc3ccc(F)cc3s2)CC1`, the “response, percent” value was 5.41%.
In the case of `Cc1cncc(C(=O)Nc2ccccc2N2CCOCC2)n1`, the “response, percent” value is reported as 2.49%.
In the case of `CS(=O)(=O)Cc1cccc(C(=O)N2CCN(c3nc4ccc(F)cc4s3)CC2)c1`, the “response, percent” value is reported as 1.15%.
In the case of `CC(C)(C)c1ccc(C(=O)N2CCN(c3nc4ccc(F)cc4s3)CC2)o1`, the “response, percent” value is reported as 4.73%.
For `Cc1cncc(C(=O)N2CCN(c3nc4ccc(F)cc4s3)CC2)n1`, the “response, percent” value was -6.23%.
With `Cc1ccc(C(=O)Nc2ccccc2N2CCOCC2)o1` the “response, percent” value was 7.72%.
With `CS(=O)(=O)c1ccc(C(=O)Nc2ccccc2N2CCOCC2)o1` the “response, percent” value was 3.26%.
For `COCc1ccc(C(=O)N2CCN(c3nc4ccc(F)cc4s3)CC2)o1`, the “response, percent” value was -1.66%.
In the case of `NC(=O)c1ccc(C(=O)N2CCN(c3nc4ccc(F)cc4s3)CC2)o1`, the “response, percent” value is reported as -1.73%.
With `CN(C)Cc1cccc(C(=O)Nc2ccccc2N2CCOCC2)c1` the “response, percent” value was -2.4%.
With `CN(C)Cc1ccc(C(=O)N2CCN(c3nc4ccc(F)cc4s3)CC2)o1` the “response, percent” value was -1.38%.
In the case of `Nc1ncc(C(=O)N2CCN(c3nc4ccc(F)cc4s3)CC2)o1`, the “response, percent” value is reported as -1.66%.
In the case of `O=C(c1cncc(Cl)n1)N1CCN(c2nc3ccc(F)cc3s2)CC1`, the “response, percent” value is reported as -1.76%.
In the case of `Cc1ccnc(C(=O)N2CCN(c3nc4ccc(F)cc4s3)CC2)c1`, the “response, percent” value is reported as 1.25%.
